Assay results reported in PubChem BioAssay (EPA / NIEHS).
Results filed as inconclusive are left out. The source made the active and inactive calls. How the source made its calls: active means hit-call score of the fitted dose curve at least 0.9, where 1 is the maximum; inconclusive means response in the unintended direction; inactive means score below 0.9.

Biological target: Estrogen receptor beta (Homo sapiens) (UniProt Q92731)
Test: OT_ER_ERbERb_0480: Odyssey Thera (OT) 8-hour HEK293T Protein-Complementation Assay for Estrogen Receptor-beta/-beta Homodimer (AID 2283357)
Method: OT_ER_ERbERb_0480 is a cell-based assay that uses HEK293T, a human kidney cell line, with measurements taken at 8 hours after chemical dosing in a 384-well plate.OT_ER_ERbERb_0480 is one of one assay component(s) measured or calculated from the OT_ER_ERbERb_0480 assay. It is designed to make measurements of protein fragment complementation, a form of binding reporter, as detected with fluorescence intensity signals by Protein-fragment Complementation technology.Data from the assay component OT_ER_ERbERb_0480 was analyzed into 1 assay endpoint. This assay endpoint, OT_ER_ERbERb_0480, was analyzed in the positive analysis fitting direction relative to DMSO as the negative control and baseline of activity. Using a type of binding reporter, measures of receptor for gain-of-signal activity can be used to understand the binding at the pathway-level as they relate to the gene ESR2. Furthermore, this assay endpoint can be referred to as a primary readout, because the performed assay has only produced 1 assay endpoint. To generalize the intended target to other relatable targets, this assay endpoint is annotated to the nuclear receptor intended target family, where the subfamily is steroidal.
Protein-fragment complementation assay, or PCA, is a method for the identification and quantification of protein-protein interactions. In the PCA, the proteins of interest ("bait" and "prey") are each covalently linked to fragments of a third protein (e.g. DHFR, which acts as a "reporter"). Interaction between the bait and the prey proteins brings the fragments of the reporter protein in close proximity to allow them to form a functional reporter protein whose activity can be measured. The OT ER beta / ER beta assay is a homodimer PCA of the ligand binding domain (LBD; amino acids 310-547) of human ER beta stably expressed in HEK293T cells. […] Cells are fixed in 4 percent formaldehyde and stained with Draq5 (BioStatus) to identify cells prior to signal detection. Fluorescent signal in the basal state of the assay is very low and is primarily punctuate and cytoplasmic. Modulation of this assay is quantified as an increase in mean fluorescence intensity in the nucleus (for agonists) or in the nucleus and cytoplasm (antagonists) relative to vehicle controls, and can be quantified on a high content imaging device or a laser scanning cytometer. The latter instrument is favored for this assay because of the rapid mode of data acquisition, the ability to acquire data from the entire cell population in a well (as opposed to a fraction of the well on the high content devices) and the larger dynamic range typically achieved with this instrument. To assess sensitivity of the ER beta/ER beta LBD assay to ligand, cells were treated with the ER agonist 17- beta-estradiol (E2) in 10-point concentration- response format for 8 hours and monitored response on a laser scanning plate cytometer (Acumen eX3; TTP Lab Tech).

Sequence of Estrogen receptor beta (Homo sapiens) (Q92731 whole entry, looked up): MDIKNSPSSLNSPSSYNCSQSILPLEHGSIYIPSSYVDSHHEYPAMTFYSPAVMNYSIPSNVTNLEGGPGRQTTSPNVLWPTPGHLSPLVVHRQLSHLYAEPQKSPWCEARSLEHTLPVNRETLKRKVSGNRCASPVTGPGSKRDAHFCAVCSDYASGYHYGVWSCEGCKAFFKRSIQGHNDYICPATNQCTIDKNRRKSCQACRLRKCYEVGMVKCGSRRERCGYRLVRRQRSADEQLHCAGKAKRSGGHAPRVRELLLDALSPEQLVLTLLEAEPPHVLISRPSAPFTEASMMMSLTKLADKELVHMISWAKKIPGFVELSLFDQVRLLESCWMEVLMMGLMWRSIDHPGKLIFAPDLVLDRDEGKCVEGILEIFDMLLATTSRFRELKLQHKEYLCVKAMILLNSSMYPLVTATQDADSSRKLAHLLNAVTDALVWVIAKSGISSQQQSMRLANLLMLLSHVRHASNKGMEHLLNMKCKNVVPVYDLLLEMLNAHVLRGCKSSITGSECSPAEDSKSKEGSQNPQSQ

Structure (SMILES) | outcome | AC50
O=P(OC(CCl)CCl)(OC(CCl)CCl)OC(CCl)CCl | inactive | –
CCCC(=O)OCC | inactive | –
O=C1CCC(N2C(=O)c3ccccc3C2=O)C(=O)N1 (stereo not given) | inactive | –
Cc1ccc(O)cc1 | inactive | –
CC(C)CC(C)(O)C#CC(C)(O)CC(C)C (stereo not given) | inactive | –
CCOC(=O)c1ccc(C2CCC(NC[C@H](O)COc3ccc(O)c(NS(C)(=O)=O)c3)CC2)cc1 (stereo not given in full) | inactive | –
CC[C@H](C)C(=O)O[C@H]1C[C@@H](C)C=C2C=C[C@H](C)[C@H](CC[C@@H]3C[C@@H](O)CC(=O)O3)[C@H]21 | inactive | –
Clc1nc(Cl)c(Cl)c(Cl)c1Cl | inactive | –
C1=CCCC=CCCC=CCC1 | inactive | –
Cc1[nH]cnc1C[C@H]1CCc2c(C)c3ccccc3n2C1=O | inactive | –
CNCc1ccc(NC(=O)c2c[nH]c3c2C(=O)CCC3)cc1 | inactive | –
CCNc1ccccc1 | inactive | –
COC(=O)c1c(Cl)c(Cl)c(C(=O)OC)c(Cl)c1Cl | – | 50 µM (active)
O=C(O)c1cc(N=Nc2ccc(S(=O)(=O)Nc3ccccn3)cc2)ccc1O | inactive | –
CC(C)CCO | inactive | –
On1ccccc1=S | inactive | –
CCN(C(=O)c1cc(C)cc(OC[C@H](C)Nc2ccncc2)c1)C(C)C | inactive | –
CC(C)(O)c1coc(S(=O)(=O)NC(=O)Nc2c3c(cc4c2CCC4)CCC3)c1 | inactive | –
CCCN(C1CCN(C(=O)C2CCNCC2)CC1)[C@@H]1CCc2ccc(OC)cc2C1 | inactive | –
NC(=O)NO | inactive | –

Structure (SMILES) | outcome | AC50
CC(C)=CCCC(C)CCO (stereo not given) | inactive | –
Cc1ccc(N)cc1O | inactive | –
Fc1ccccc1[C@@H](F)COC1CCC(Nc2ncnc3[nH]ncc23)CC1 (stereo not given in full) | inactive | –
CC(C)=CCCC(C)=CC=O | inactive | –
CCCCCCCCCCCCCCCO | inactive | –
COCCOc1cc2cc(C(=O)NC3CCN(C(C)C)CC3)n(CC(=O)Nc3ccc(Cl)cn3)c2cn1 | inactive | –
COc1ccc2sc(C(=O)Nc3nnn[nH]3)c(OC(C)C)c2c1 | inactive | –
C1N2CN3CN1CN(C2)C3 | inactive | –
CCC(C)(C)C(=O)O[C@H]1C[C@@H](C)C=C2C=C[C@H](C)[C@H](CC[C@@H]3C[C@@H](O)CC(=O)O3)[C@H]21 | inactive | –
Oc1ccc2c(c1)-c1ccccc1C2 | – | 12.7 µM (active)
O=C1OC(=O)C2C3C=CC(C3)C12 (stereo not given) | inactive | –
CCOCCOCCOCCO | inactive | –
COC(=O)c1ccccc1O | inactive | –
CC[C@H]1OC(=O)[C@H](C)[C@@H](O[C@H]2C[C@@](C)(OC)[C@@H](O)[C@H](C)O2)[C@H](C)[C@@H](O[C@@H]2O[C@H](C)C[C@H](N(C)C)[C@H]2O)[C@](C)(O)C[C@@H](C)C(=O)[C@H](C)[C@@H](O)[C@]1(C)O | inactive | –
C=CC(=C)CCC=C(C)C | inactive | –
O=C(O)CCN(C1(C(=O)NO)CCCC1)S(=O)(=O)c1ccc(Oc2ccc(F)cc2)cc1 | inactive | –
CCOC(=O)CC(CC(=O)OCC)(OC(C)=O)C(=O)OCC | inactive | –
COc1ccc(/C=C/S(=O)(=O)NC(=O)c2ccc(C)cc2Cl)cc1 | inactive | –
Cc1c(-c2cccnc2)c2ccccc2n1CCCCC(=O)O | inactive | –
CC[C@H]1CC[C@H](NCc2cc3c(cc2OC)[C@H]2C[C@H]2C(=O)N3C)[C@H](c2ccccc2)N1 | inactive | –
